Assay results reported in the supplement of paper PMC3334620.
Whole data set: some 33,000 sequences, median “E-score (-0.5 to 0.5)” near -0.015, cut for the highest 2% near 0.3. Many of the other results were omitted from the sample, so the highest values are more common in it than they were.

These sequences were tested against T1, Abf1 (UniProt P14164) (assay: PBM E-score (8-mer binding enrichment) (E-score (-0.5 to 0.5)); higher = stronger / more preferred TF binding). Conditions: protein concentration: 200 nM; construct: GST-full length.
T1 sequence: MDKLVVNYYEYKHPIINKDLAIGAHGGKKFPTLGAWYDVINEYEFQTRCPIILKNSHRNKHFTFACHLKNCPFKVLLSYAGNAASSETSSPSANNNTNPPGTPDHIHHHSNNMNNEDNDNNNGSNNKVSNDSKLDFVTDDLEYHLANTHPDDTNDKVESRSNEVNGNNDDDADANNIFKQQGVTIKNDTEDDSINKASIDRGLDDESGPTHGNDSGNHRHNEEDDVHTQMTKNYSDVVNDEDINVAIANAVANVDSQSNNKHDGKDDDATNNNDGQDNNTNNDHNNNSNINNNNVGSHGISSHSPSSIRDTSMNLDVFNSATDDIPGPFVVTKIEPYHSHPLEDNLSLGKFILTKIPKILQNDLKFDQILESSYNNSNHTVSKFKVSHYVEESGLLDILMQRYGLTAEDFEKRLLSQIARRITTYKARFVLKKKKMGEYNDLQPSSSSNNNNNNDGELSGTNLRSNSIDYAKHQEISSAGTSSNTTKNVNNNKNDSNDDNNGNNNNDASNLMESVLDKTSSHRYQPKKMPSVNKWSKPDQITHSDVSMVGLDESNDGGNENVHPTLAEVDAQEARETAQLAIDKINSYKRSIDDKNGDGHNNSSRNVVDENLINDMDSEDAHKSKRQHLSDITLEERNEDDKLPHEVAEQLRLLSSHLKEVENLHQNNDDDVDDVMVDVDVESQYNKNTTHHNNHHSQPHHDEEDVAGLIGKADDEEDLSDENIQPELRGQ
Protocol: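 Universal 'all 10-mer' protein binding microarrays (Agilent AMADID 015681) probed with GST-tagged S. cerevisiae TFs (full-length or DBD) made by in vitro transcription/translation (PURExpress), about 100-200 nM. Bound TF was detected with fluorescent anti-GST. Each ungapped 8-mer (which stands for itself and its reverse complement) is scored by the PBM enrichment score (E-score), a modified Wilcoxon-Mann-Whitney statistic from -0.5 to +0.5, computed with the Universal PBM Analysis Suite. Scale: above 0.35 generally sequence-specific binding.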

Sequence | PBM E-score
CGGGCACC | -0.0646
AGTGATCC | 0.189
CACGGACG | 0.337
TCGTACAA | 0.402
GGGTGACC | 0.188
TTCGGAAA | -0.148
CCGTACGC | 0.241
CTCGTACC | 0.184
CGAATGGA | 0.0823
ACGGTATC | 0.182
ATCGCAGC | -0.0387
ACCTGGCC | -0.0752
CGTACCAG | 0.0671
ACATCTAA | -0.0374
ATACGAAC | 0.294
GAAGTGAC | 0.411
ACGAATGC | 0.185
GGCCGTAC | 0.367
GCACGAGA | 0.178
TCGGTGCA | -0.0272
GCGAACTA | -0.0767
AAATATGC | 0.0361
ATGATTTA | 0.296
CTGGCGGA | -0.122
TACGGCGA | 0.313

Sequence | PBM E-score
ATGACGAC | 0.265
ATTCACGA | 0.235
AATGTCGT | 0.302
ACGTGTAA | 0.235
GGCATCAC | 0.0726
CATAGAAA | 0.105
TGTACGAA | 0.427
AGACGACG | 0.235
CAATGAAC | -0.0206
CGTAGAAC | 0.118
AGGGAACT | -0.244
TGATATAA | 0.281
AGTCGTAC | 0.169
CTTATCCC | -0.0767
CAAATCCC | -0.184
TCGAACGA | 0.236
CATCCTTC | 0.0215
GTGATGCA | 0.185
CCTACGCC | -0.0667
CGTGCACA | 0.196
CATGATGC | 0.123
ACGGGTCC | 0.142
AAATACGG | 0.314
GCCATGAA | -0.0667
ACGTATAA | 0.304

Sequence | PBM E-score
CCGAACTA | -0.143
ATTATCAC | 0.434
AGACATTA | -0.0164
ACTACGAA | 0.205
CATATCAG | 0.0515
AATCATGA | 0.274
AGTGAGCG | 0.24
ATGATCAC | 0.335
ATACGAAG | 0.328
ATTAAGTA | 0.133
ACCGTTTG | 0.103
CTTCGACC | -0.0331
GGCTGCGA | -0.0617
GGTATGAC | -0.0891
ATGACAGC | 0.199
ACGGGTGA | 0.32
ATTGATGC | 0.0481
ATTATCAG | 0.0821
AATGTCGA | 0.146
AAAATGGC | 0.0419
CCACTGGC | -0.107
CTGCTGGC | -0.25
ACTTATCA | 0.231
GAGCAAGC | -0.0234
ACACGACT | 0.0619

Sequence | PBM E-score
CCTTCGTA | 0.292
ACGTACCA | 0.0604
CGCTCACA | -0.0723
ACTTCAGC | -0.124
ACCGTACT | 0.286
GCATCCGA | -0.146
CGTATATC | 0.255
GGGTAGAA | -0.0486
CATCACTA | 0.351
CATACGAA | 0.267
GGATAATA | 0.173
ACTGGTAT | 0.0243
AACACTAG | 0.151
ACACACGA | 0.279
CAATGAGA | -0.0863
CGTATGAC | 0.334
CCATCGCA | -0.0576
CATCATGC | 0.128
CGTGTAAA | 0.314
CCTCGTGA | 0.363
AATGACGA | 0.36
AATTTCGT | 0.36
CTCACTCA | 0.0709
ATAAGATG | 0.201
ACCCGGAG | -0.0473

Sequence | PBM E-score
AATCGTGG | 0.125
GAGTACGA | 0.0499
ATTATGCC | 0.0573
GGTAGCTA | -0.16
ATCCACAA | -0.138
GTTGATGA | 0.283
AGGTGATC | 0.276
ACTTACCT | -0.165
CCTGGCCA | -0.161
AGTATATA | 0.31
GTACGATA | 0.259
CGTCGTGA | 0.351
CGTGACGA | 0.351
TGATGAAA | 0.0461
AAAGAAGG | -0.118
CGTCGTAG | 0.192
GTAATAAC | 0.124
GCGTAGAA | 0.0196
CGGACGAA | 0.35
CTAGATCA | 0.161
GCCAGCAC | -0.0263
AACGGAAT | 0.15
ATAATCCG | -0.0846
CCGAACAA | -0.0373
CGACGGTC | 0.173

Sequence | PBM E-score
AGTGAAGG | -0.145
AGTATATG | 0.0541
GAAACGAC | 0.153
GGTACGTA | 0.0572
AATACGAA | 0.337
CCACGAAA | 0.216
CTGTCATC | 0.108
ATATACGA | 0.324
GTACGACA | 0.36
GAATGTCA | 0.278
ATCGCGAA | 0.199
AATTGAAA | 0.116
GATCGCTA | 0.157
TTTGCAAA | 0.0778
CTATACGC | -0.0573
CTGACAAC | -0.0598
ATACGGGG | 0.172
ATATCATC | 0.408
CTACGAAG | 0.215
CCGGGCCG | -0.129
AGGGCGCC | -0.0691
AAACGAAG | 0.108
GATCGCGA | 0.315
GATAGCCA | -0.0722
ACGACAAA | 0.369

Sequence | PBM E-score
AAAAACGT | 0.0618
GGTCGTAA | 0.104
TCGTGTAA | 0.343
ATAACGGG | 0.0588
ACTCTTAA | -0.0406
TGAATTCA | 0.171
AAGTGATG | 0.314
TCGACGCA | 0.113
AATCGTAT | 0.297
ACTCCACC | 0.032
CGGCCGAG | 0.0212
GTAGTGAC | 0.35
AGCTTGAC | -0.245
GTGTACTA | 0.165
GATCCAAA | 0.111
GACGATAC | 0.278
AGTGATTC | 0.207
ATACGGTA | 0.319
AAACCGGA | 0.00218
CGTGACAG | 0.319
GCTCGAGA | -0.143
GGGTGAGA | -0.136
AGTCACTC | 0.232
CCCGTATA | 0.289
